Assay outcomes deposited in PubChem by National Center for Advancing Translational Sciences (NCATS).
RORg inh: blocks mouse ROR gamma transcriptional activity; hit rate 5.4% among 310,000; P51450; Potency, µM (titrated, usually from 53.6 µM), without a hit: at the top dose activity change, negative = inhibition, most hits filed as inhibitors; Drosophila S2 Gal4-RORgamma UAS-luciferase reporter, 20 h; further: on the % scale 0 is the no-effect control and ±100 the full control effect; nearly all actives have a fitted effect of over 60% in size
Target sequence (P51450 whole entry, looked up, the tested form may be a part): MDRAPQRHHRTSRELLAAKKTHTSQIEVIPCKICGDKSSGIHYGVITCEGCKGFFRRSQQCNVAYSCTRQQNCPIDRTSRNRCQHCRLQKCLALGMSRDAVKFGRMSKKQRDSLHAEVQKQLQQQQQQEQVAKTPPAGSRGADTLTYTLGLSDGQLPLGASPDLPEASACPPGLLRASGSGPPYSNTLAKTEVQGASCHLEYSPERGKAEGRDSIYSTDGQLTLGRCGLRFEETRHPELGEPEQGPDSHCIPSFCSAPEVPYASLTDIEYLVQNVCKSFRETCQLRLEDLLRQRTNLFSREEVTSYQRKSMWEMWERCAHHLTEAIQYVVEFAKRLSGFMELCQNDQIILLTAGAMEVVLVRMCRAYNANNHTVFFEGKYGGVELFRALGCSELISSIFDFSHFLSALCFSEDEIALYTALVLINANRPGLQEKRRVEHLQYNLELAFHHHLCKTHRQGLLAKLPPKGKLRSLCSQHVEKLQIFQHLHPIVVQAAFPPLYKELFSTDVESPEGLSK
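Schneider cells (Drosophila), stable Gal4 DBD–ROR gamma + UAS-luc; 1 hr cmpd preincubation; Cu2+ induction 700 uM final; 20 hr ambient; luminescence.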
ATXN2 expr inh: inhibitors of ATXN2 expression | HEK-293 ATXN2-luciferase reporter, luminescence, 24 h | Potency, µM (top dose mostly 57 µM), for the others: at the highest dose activity change, negative = inhibition, hits mostly inhibitors | hit rate 0.72% among 360,000 | AID 1745845; further: on the % scale 0 is the no-effect control and ±100 the full control effect; nearly all actives have a fitted effect of over 55% in size
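ATXN2-luciferase reporter cells (luciferase flanked by upstream and downstream ATXN2 gene portions) were treated 24 h at 37 °C with compounds at up to 57 uM. SteadyGlo luminescence gave expression; GF-AFC fluorescence gave viability.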
S2 tox: cell viability loss in ATXN counter-screen | Potency, µM (top dose mostly 56.7 µM), usual class: cytotoxic | hit rate 0.49% among 400,000 | AID 651635 | S2 cells (HEK-293 line with an ATXN2-luciferase reporter) viability, CellTiter-Fluor protease fluorescence, 24 h; further: nearly all actives have a fitted effect of over 40% in size
TGFb SMAD3 inh: TGF-b pathway inhibition; hit rate 1.2% among 410,000; Potency, µM (doses to about 46.1 µM), for the others: at the top dose activity, negative = inhibition, most hits filed as inhibitors; AID 588855; HepG2 CAGA-GFP TGF-b/SMAD3 reporter, GFP fluorescence, 18 h; TGF-beta stimulated, 500 pg/mL final; further: on the % scale 0 is the no-effect control and ±100 the full control effect; nearly all actives have a fitted effect of over 65% in size
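TGF-beta reporter screen: HEPG2 CAGA-GFP, 1% FBS, 500 pg/mL TGF-beta final, 18 h; per-cell GFP summed per well; curves fitted and categorized by class.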
VP16 counter: inhibits Gal4-VP16 luciferase reporter, ROR gamma counter-screen | Drosophila S2 Gal4-VP16 UAS-luciferase, luminescence, 20 h | Potency, µM (doses to about 53.6 µM), for inactives: top-dose activity, negative = inhibition, actives largely listed as inhibitors | hit rate 3.5% among 310,000 | AID 2546;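 further: Gal4-VP16 expression switched on by copper sulfate through the metallothionein promoter; on the % scale 0 is the no-effect control and ±100 the full control effect; nearly all actives have a fitted effect of over 50% in size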
HepG2 tox: counter-screen for TGF-b inhibitors: cytotoxicity in HepG2 cells | HepG2 CAGA-GFP viability, ATP luminescence, 18 h | Potency, µM (highest dose often 46.1 µM), for inactives: top-dose activity change, negative = cytotoxicity, actives largely listed as cytotoxic | hit rate 0.76% among 410,000 | AID 588856
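CellTiter-Glo luminescence gave cytotoxicity after 18 hours at 37 degrees C. The cells were HepG2 CAGA-GFP in 1% FBS DMEM, stimulated with 500 pg/mL TGF-beta after compound addition. %Activity was normalised to no-cell wells (complete cell-killing) and DMSO (no toxicity), and curves were fitted and classified.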
Active calls of the source: *; i = inactive; ? = inconclusive; . = no result shown; [ ] = remark or other dose. The list is not random: actives were taken first. Their share in the collection is about 6.3%. The call rests on the fitted dose curve; in most records, active means well fitted curve in the direction sought with a large enough effect; inconclusive means small, poorly fitted or top-dose-only effect, or another doubt; inactive means no such curve, though single readings can be large; an effect the other way counts as inactive or inconclusive. Potency means the concentration at half of the fitted maximal effect.

SMILES	RORg inh	ATXN2 expr inh	S2 tox	TGFb SMAD3 inh	VP16 counter	HepG2 tox
CC(=O)Oc1ccc2cc(-c3nc4c(s3)CCc3ccccc3-4)c(=O)oc2c1	.	.	.	169%	.	-2%
CCN1CSC(=S)N(Cc2ccccc2)C1	10µM*	-6%	i	-19%	10µM*	-11%
Cc1ccc(/C=N/NC(=O)CCn2nc(C)cc2C)c(C)c1	-24%	19%	i	2%	3%	9%
CCCCCCCCCC[n+]1ccc(/C=C/c2c(C)[nH]c3ccccc23)cc1	.	.	.	211%	.	-101%
NS(=O)(=O)c1ccc(N=Nc2c(O)ccc3ccccc23)cc1	28%	-6%	?	?	-12%	-74%
COc1ccc(-c2cc3c(nn2)-c2ccccc2C3=O)cc1	2.5µM*	?	?	2%	?	-61%
CO/N=C(/C(=O)N[C@@H]1C(=O)N2C(C(=O)O)=C(CSc3nnnn3C)CS[C@H]12)c1csc(N)n1	14%	.	.	.	7%	.
COc1cccc(NC(=O)CCc2nc(-c3ccc(C(C)(C)C)cc3)no2)c1	.	?	i	-10%	.	-24%
O=C(CCN1CCN(c2ccccc2F)CC1)c1ccc(Br)cc1	?	4%	i	?	?	16µM*
COc1cc(C(=O)Nc2nc3ccc(S(C)(=O)=O)cc3s2)cc(OC)c1C	-26%	-11%	i	?	-17%	-29%
Clc1cccc(N2CCN(c3nc4ccccc4c4nc(-c5ccccc5)nn34)CC2)c1	.	12%	i	0%	.	-6%
Cc1ccc(S(=O)(=O)c2ccc([N+](=O)[O-])o2)cc1	.	6.7µM*	11µM*	10µM*	.	-100%
CCOc1ccc(/C=N/Nc2ccccn2)cc1OC	10µM*	46%	i	0%	?	-9%
Cn1ccc(C(=O)NCC2CCC3(CCN(Cc4ccc(F)cc4F)CC3)O2)n1 (stereo not drawn)	.	.	i	.	.	.
COc1ccc(C(=O)C(CN2CCOCC2)c2ccccc2)cc1 (stereo not drawn)	13µM*	?	18µM*	?	?	-89%
COc1cnc(-c2ccccc2)nc1Oc1ccc(C(C)(C)C)cc1	41%	-13%	i	-23%	2%	-62%
COc1ccc(C2N=C(c3ccccc3)C(C)(C)N2O)cc1OC (stereo not drawn)	10µM*	-10%	i	-11%	-17%	5%
N/C(=N\OC(=O)CCC1CCCCC1)c1ccc([N+](=O)[O-])cc1	45%	13%	i	15%	24%	-16%
COc1ccc(C(=O)N/N=C/c2cc(Br)ccc2O)cc1OC	3.2µM*	1.4µM*	i	-8%	4.5µM*	-19%
CN(C)c1ccc(/C=N/N2C(=S)SC(C)(C)C2N(O)C(=O)Nc2ccc([N+](=O)[O-])cc2)cc1 (stereo not drawn)	7.9µM*	3%	i	-17%	-4%	-35%
COc1cc(CN2C[C@@H](CO)O[C@@H](n3cnc4c(NCCN(C)C)ncnc43)C2)cc(OC)c1OC	.	7%	i	5%	.	-13%
COc1cccc(NC(=S)N(CCCN2CCCC(C)C2)Cc2cccs2)c1 (stereo not drawn)	-15%	-9%	i	-28%	5%	-40%
CC(C)C(C(=O)Nc1nccs1)c1ccccc1 (stereo not drawn)	11µM*	-6%	i	-7%	?	-26%
CCc1ccc(NC(=O)/C(C#N)=C/c2cn(CC(=O)O)c3ccccc23)cc1	-9%	-21%	i	-2%	6%	-3%
Cc1cc(C)cc(NC(=S)NCCN(C2CCCCC2)C2CCCC2)c1	4.5µM*	.	.	?	0%[10 µM]	-59%
SMILES	RORg inh	ATXN2 expr inh	S2 tox	TGFb SMAD3 inh	VP16 counter	HepG2 tox
CC(/C=N/n1c(-c2cc(C)[nH]n2)n[nH]c1=S)=C\c1ccco1	20%	-3%	i	10%	-5%	26%
Cc1[nH]n(-c2ccccc2)c(=O)c1/C=N/NC(=O)c1cccc([N+](=O)[O-])c1	1µM*	14µM*	?	?	2.5µM*	-67%
O=C(CC(Nc1cccc(Cl)c1Cl)C(=O)OCC(=O)c1cccs1)c1ccccc1 (stereo not drawn)	20%	2%	i	-12%	-10%	6%
COc1cccc(N2[C@@H](CC(C)=O)c3ccc(/C=C/C(C)=O)cc3S2(=O)=O)c1	.	?	.	16µM*	.	-37%
O=C(/C=C/c1ccc(Br)cc1)c1ccc(NC2=NCCCS2)cc1	?	?	32µM*	?	?	-99%
Cc1nc2ccccn2c1C(=O)N/N=C/c1ccccc1	1%	-2%	i	-3%	-4%	-28%
C[C@@H]1CN([C@H](C)CO)C(=O)c2cc(Br)cnc2O[C@H]1CN(C)Cc1cccnc1	.	-7%	i	13%	.	-11%
COc1cccc(-c2oc3c(c2C#CCCO)C(O)CCC3)c1 (stereo not drawn)	.	-20%	?	.	.	.
COc1ccc(Cl)cc1NC(=S)NCc1ccco1	18µM*	-10%	?	-2%	?	-2%
C/C(=N\O)C(=O)NCc1ccccn1	7%[0.365 µM]	8%	?	3%	.	5%
Cc1cccnc1NCc1ccc(O)c2ncccc12	?	?	i	?	2.8µM*	-40%
CCCCn1nnc(NC(=S)NC(=O)c2ccc(-c3cccc(Cl)c3Cl)o2)n1	1.3µM*	-7%	i	-3%	1.1µM*	-3%
Cc1cc(C)nc(N/N=C2/CCCC/C2=C\c2ccccc2)n1	1.4µM*	0.95µM*	?	?	10µM*	-47%
CSc1ccc(CNC(=O)c2ccc3c(c2)N(C)C(=O)C2CCCCN32)cc1 (stereo not drawn)	.	0%	i	3%	.	-40%
NS(=O)(=O)C#Cc1ccccc1	5.6µM*	.	.	.	?	.
Cc1ccc(C(C)NC(=S)NC2CCCCC2)c(C)c1 (stereo not drawn)	3.2µM*	-31%	i	?	3.5µM*	-28%
CC1(C)Cc2c(sc3nc(=S)[nH]c(N)c23)CO1	?	.	.	.	18µM*	.
COc1ccccc1OCCN1CSC(=S)N(C)C1	?	28µM*	?	?	?	-21%
